Bead autofluor = flagged as autofluorescent in microsphere protease counterscreen | compound autofluorescence counterscreen, microsphere flow cytometry; stronger effect = higher value | fluorescence intensity (test concentration not listed) | 360,000 compounds, 3.1% hits | AID 624483; in the data active means fluorescence intensity above about 16000; inconclusive means no clear call, values can overlap the other calls
BoNT-A LC inh2 = BoNT/A light chain protease inhibitors, primary screen, biochemical, flow cytometry, MLPCN library; 360,000 compounds, 0.17% hits; AID 588499, 2011; multiplex microsphere protease substrate cleavage; inhibition, % at 10 µM; further: plate controls were buffer without enzyme for full effect and enzyme alone for no effect
BJeLR viability = MLPCN primary cell-based screen for lethality selective to Ras in HRASV12 cells | AID 1554, 2009 | 300,000 compounds, 0.17% hits | BJeLR (HRASV12) viability, CellTiter-Glo ATP luminescence, 48 h | inhibition, % (concentration not given with the values); in the data active means inhibition above about 50%; inconclusive means no clear call, values can overlap the other calls
Anthrax LF inh2 = Bacillus anthracis LF protease inhibitors, primary screen, biochemical, multiplex microsphere, MLPCN library; AID 588501, 2011; inhibition, % at 10 µM; 360,000 compounds, 0.12% hits; multiplex microsphere protease cleavage assay; further: plate controls were buffer without enzyme for full effect and enzyme alone for no effect
BoNT F protease = BoNT/F light chain protease inhibitors, primary screen, biochemical, flow cytometry, MLPCN library; Botulinum neurotoxin type F light chain protease (Clostridium botulinum); Multiplex microsphere protease cleavage assay; inhibition, % at 10 µM; 360,000 compounds, 0.22% hits; in the data active means inhibition above about 35%, passing the limit was not always enough; inconclusive means no clear call, values can overlap the other calls; further: plate controls were buffer without enzyme for full effect and enzyme alone for no effect
Vc quorum ag = inducers of Vibrio cholerae quorum light production without autoinducers, primary screen, BH1578 luxS cqsA deficient, single point; AID 588436, 2011; 350,000 compounds, 0.16% hits; V. cholerae BH1578 lux reporter, luminescence, 6 h; activation, % at 18.7 µM; in the data active means activation mostly above about 9.7%, no sharp cut-off; inconclusive means no clear call, values can overlap the other calls; inactive means mostly below about 3.7%
Active calls of the source: *; i = inactive; ? = inconclusive; nt = no result shown. This is a sample that favours compounds with a hit; in the whole collection about 3.7% have one here. Unless noted, no stated cut-off is given here; in the data, active means inhibition above about 30%; inconclusive means no clear call, values can overlap the other calls; inactive means below that.

SMILES | Bead autofluor | BoNT-A LC inh2 | BJeLR viability | Anthrax LF inh2 | BoNT F protease | Vc quorum ag
O=C(C1CCCCN1S(=O)(=O)c1ccccc1)N1CCN(C(c2ccccc2)c2ccccc2)CC1 (stereo not given) | 20580* | -1 | 2 | -4 | -1 | 0
CN1OC[C@@H]2CN(S(=O)(=O)c3cccc(C(F)(F)F)c3)[C@H](c3ccc(-c4cccnc4)cc3)C[C@@H]21 | 3675 | 0 | nt | 5 | 0 | -1
CC1(C)Cc2ccccc2-c2nnc(-c3ccc4ccccc4n3)n21 | 2547 | 0 | 1 | -2 | -6 | i
COc1ccc(CN2C(=O)C(O)(CC(=O)c3ccc4c(c3)OCO4)c3ccccc32)cc1OC (stereo not given) | 22009* | 5 | -14 | -4 | 4 | i
COc1ccc([C@H]2CC(=O)C=C(c3cc4ccccc4s3)C2)cc1OC | 4134 | 1 | nt | -5 | -4 | i
Cc1ccc2nc(SCc3ccc([N+](=O)[O-])cc3)[nH]c2c1 | 9935 | 0 | -1 | -2 | 0 | -1
COc1cc(C2=NOC(C(=O)N3CCN(c4ccc(F)cc4)CC3)C2)cc(OC)c1OC (stereo not given) | 17355* | -3 | -13 | -3 | -2 | 0
COC(=O)c1c(-c2ccccc2)csc1N | ? | 1 | 1 | -2 | 19 | -4
COc1ccc(NC(=O)C2(C)Cc3c(-c4cccc(NC(C)=O)c4)ccnc3O2)cn1 (stereo not given) | 3680 | 0 | nt | -5 | -2 | 0
COc1ncnc2c1ncn2CCCNC1CCN(Cc2ccccc2)CC1 | 3838 | 0 | nt | -2 | -1 | 0
COc1cc(CN2CCC(C(=O)N3CCN(c4ccccc4F)CC3)CC2)ccc1O | 23648* | 0 | -3 | -2 | 2 | i
O=C(NCCCNC(=O)c1ccccn1)c1ccccn1 | 4105 | 0 | 5 | -4 | 7 | 0
Cc1cc(SCC(=O)c2cccs2)nc2c(C)cccc12 | 16902* | -3 | 2 | -9 | -1 | i
O=C(Nc1ccc(F)c(F)c1)C1CCCN(S(=O)(=O)c2cnc[nH]2)C1 (stereo not given) | 5627 | -1 | -3 | 2 | -6 | 0
O=C(Nc1ccc2c(c1)C(=O)N(c1ccccc1)C2=O)C1CCCO1 (stereo not given) | 21610* | ? | 8 | -5 | 0 | i
O=C(C1CCN(S(=O)(=O)c2cccs2)CC1)N1CCN(c2ccccc2)CC1 | 16746* | -1 | 0 | -3 | -2 | i
CCCCCC1NC(=O)NC1CCCCCC(=O)O (stereo not given) | 18045* | 7 | 2 | 1 | 11 | 0
Cn1c(=O)c2c(nc(-n3ccnc3)n2Cc2ccccc2)n(C)c1=O | 4140 | -1 | 9 | -1 | -9 | i
Cc1ccc(Cl)cc1-c1cc(C(=O)NCC2CCCCC2)[nH]n1 | 3839 | 0 | nt | 3 | 0 | i
COC(=O)CSc1nc(N)c(C#N)c(CC(C)C)c1C#N | 2169 | 0 | -7 | 1 | 9 | 0
COc1ccc(OC)c(N=C2C(=O)Nc3ccccc32)c1 | 21377* | ? | nt | -8 | -4 | i
CCOC(=O)c1[nH]c(C)c(C(=O)OCC(=O)NC(=O)NC(C)(C)C)c1C | 20160* | 1 | -2 | -2 | 4 | i
CCOC(=O)c1c(C)c(C(=O)Nc2ccccc2)c(C)n1CC | 9794 | 0 | -1 | 0 | 8 | 0
CCOC(=O)C1(Cc2ccc(Cl)cc2)CCN(Cc2cnc(N)nc2)CC1 | 4612 | -2 | -2 | -1 | -11 | 0
O=C(O)CN1C(=O)CSc2ccccc21 | 9223 | 0 | -10 | 0 | 0 | i
SMILES | Bead autofluor | BoNT-A LC inh2 | BJeLR viability | Anthrax LF inh2 | BoNT F protease | Vc quorum ag
CC(Sc1nnc(-c2ccco2)o1)C(=O)NCCC1=CCCCC1 (stereo not given) | 4089 | 1 | -8 | -5 | -4 | 0
CC1CN(C2CCN(S(=O)(=O)c3ccccc3)CC2)CC(C)O1 (stereo not given) | 7570 | 4 | 1 | 4 | 0 | 0
N#CCC1c2ccccc2CCN1C(=O)Nc1ccc(C(F)(F)F)cc1 (stereo not given) | 16726* | -1 | -9 | -7 | -5 | 0
Cc1nn(-c2ccccc2C(=O)O)c(=O)c2ccccc12 | 22783* | 0 | -2 | -3 | -2 | 0
COCC(C)NC(C(=O)Nc1ccc(C)c(Cl)c1)c1ccccc1 (stereo not given) | 21763* | ? | 6 | -3 | 1 | i
C=C(C)CN(CC)c1nc(N)c(C#N)c(CC#N)c1C#N | 20294* | ? | 2 | -1 | 0 | i
CCOC(=O)c1cnn(CCOC(=O)c2ccccc2)c1NC(=O)c1ccccc1 | 1870 | 2 | -9 | 9 | 18 | 0
NC(=O)CSc1nnc(-c2ccc(S(=O)(=O)N3CCCC3)cc2)o1 | 10271 | 0 | 2 | 0 | 3 | 0
Cc1ccc(NC(=O)CC2(CC(=O)O)CCCC2)cc1 | 4216 | 0 | 0 | 11 | 33 | 0
CN(C(=O)CSc1nncc2ccccc12)c1ccccc1 | 2963 | 0 | nt | -7 | -6 | 0
Cn1c(C(=O)NCc2ccc3c(c2)OCO3)cc2sccc21 | 17632* | -3 | 6 | -1 | -5 | 1
O=C(CSCc1n[nH]c(=O)[nH]1)NCCOc1cccc(Oc2ccccc2)c1 | 19843* | -1 | 3 | 1 | -4 | -2
CCCNc1c(N)n(-c2ccccc2)c(=O)[nH]c1=O | 21763* | ? | 0 | -4 | 8 | -1
Cc1cc(C)nc(/N=C(\N)C2=C(O)CC(C)(C)CC2=O)n1 | 21038* | 0 | -5 | -2 | -4 | -6
CCC(=O)N1CCC(C)(C(=O)Nc2ccc3c(c2)OCO3)C1 (stereo not given) | 3400 | 0 | nt | -1 | -3 | -1
O=C(Cn1c(=O)[nH]c2ccsc2c1=O)NC1CCCCCC1 | 23444* | ? | 6 | -4 | -1 | i
CCC(=O)N(CCC(c1ccco1)c1ccccc1OC)Cc1cccs1 (stereo not given) | 23755* | 0 | -18 | -1 | 0 | i
COC(=O)c1sccc1-n1cc2c(c1-c1ccccc1)c(=O)n(C)c(=O)n2C | 5846 | -1 | nt | -2 | -8 | nt
COc1ccc(N2CCN(C3CC(=O)N(C)C3=O)CC2)cc1 (stereo not given) | 3102 | 0 | -1 | -7 | -1 | i
CN(C)CCCNC(=O)c1ccccn1 | 16671* | -1 | -1 | 1 | -4 | i
c1ccc2c(Cn3nnc4ccccc43)cccc2c1 | 8209 | -1 | -2 | -1 | -12 | -15
O=C(c1ccccc1)c1nc2ccccc2n(CCCn2c(=O)c(C(=O)c3ccccc3)nc3ccccc32)c1=O | 16402* | 1 | 6 | 6 | 0 | i

Compound activity deposited in PubChem by several laboratories.
